Laboratory results: PubChem BioAssay (NCATS)
Records with an inconclusive call do not appear. Activity calls are given as the source filed them. Unless noted, calls follow the shape of the dose curve; as a rule, active = well fitted curve in the direction sought with a large enough effect; inconclusive = small, poorly fitted or top-dose-only effect, or another doubt; inactive = no such curve, though single readings can be large; an effect the other way counts as inactive or inconclusive.

Legend:
[1] = target: ATP-dependent 6-phosphofructokinase (Trypanosoma brucei brucei) (UniProt O15648); experiment: qHTS Assay to Find Inhibitors of T. brucei phosphofructokinase: hit validation (AID 492961);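 also: luminescence reports ADP formed as PFK phosphorylates fructose-6-phosphate with ATP; series mostly up to about 51 µM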
Sequence of ATP-dependent 6-phosphofructokinase (Trypanosoma brucei brucei) (O15648 whole entry, looked up): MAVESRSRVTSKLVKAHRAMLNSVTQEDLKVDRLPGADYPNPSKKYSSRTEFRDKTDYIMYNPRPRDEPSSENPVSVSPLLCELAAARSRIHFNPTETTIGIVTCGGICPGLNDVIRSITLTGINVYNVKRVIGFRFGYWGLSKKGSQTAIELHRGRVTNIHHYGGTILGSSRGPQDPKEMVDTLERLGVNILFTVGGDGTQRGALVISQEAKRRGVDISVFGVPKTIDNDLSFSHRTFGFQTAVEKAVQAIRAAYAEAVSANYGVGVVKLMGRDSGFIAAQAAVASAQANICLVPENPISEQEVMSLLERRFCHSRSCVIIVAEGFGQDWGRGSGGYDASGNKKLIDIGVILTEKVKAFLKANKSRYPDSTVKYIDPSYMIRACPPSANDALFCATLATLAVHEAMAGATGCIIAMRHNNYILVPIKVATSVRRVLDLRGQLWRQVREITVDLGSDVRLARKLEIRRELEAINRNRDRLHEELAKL
Summary of the method: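 ADP-Glo luminescence read-out of ADP formed by 1.25 nM PFK from 0.1 mM ATP and 0.5 mM F6P (TEA pH 8.0, 45 min, RT). Compounds titrated; activity normalized to no-enzyme and full-enzyme controls.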

[2] = target: Ubiquitin carboxyl-terminal hydrolase 2 (Homo sapiens) (UniProt O75604); experiment: qHTS Validation Assay for Inhibitors of Ubiquitin-specific Protease USP2a Using CHOP2 as the Reporter (AID 463106)
Sequence of Ubiquitin carboxyl-terminal hydrolase 2 (Homo sapiens) (O75604 whole entry, looked up): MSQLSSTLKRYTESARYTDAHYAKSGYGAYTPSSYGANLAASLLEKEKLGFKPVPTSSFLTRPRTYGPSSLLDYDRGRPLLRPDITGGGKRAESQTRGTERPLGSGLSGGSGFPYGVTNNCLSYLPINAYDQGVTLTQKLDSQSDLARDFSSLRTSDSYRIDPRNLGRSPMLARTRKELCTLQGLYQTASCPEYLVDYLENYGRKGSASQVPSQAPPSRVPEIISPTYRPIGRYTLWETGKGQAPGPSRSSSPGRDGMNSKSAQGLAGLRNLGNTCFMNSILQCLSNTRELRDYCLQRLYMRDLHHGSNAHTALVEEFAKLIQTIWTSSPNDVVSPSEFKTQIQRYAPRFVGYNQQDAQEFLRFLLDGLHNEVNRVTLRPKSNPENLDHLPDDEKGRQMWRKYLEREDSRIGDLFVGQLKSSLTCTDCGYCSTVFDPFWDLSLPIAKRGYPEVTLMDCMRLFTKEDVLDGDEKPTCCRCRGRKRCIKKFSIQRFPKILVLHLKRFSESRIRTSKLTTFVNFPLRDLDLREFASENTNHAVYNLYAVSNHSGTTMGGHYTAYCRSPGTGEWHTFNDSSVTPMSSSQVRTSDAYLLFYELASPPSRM
Summary of the method: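 Readout was coupled fluorescence (Ex 485/Em 531 nm), read 60 min after adding 25 nM final Ub-CHOP2 and 25 nM reporter substrate. Beforehand, 10 nM final USP2 core had 30 min at RT with compound in pH 8.0 buffer. Curves were fitted after normalization to NEM and flagged for artifacts using time-zero reads.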

[3] = target: DNA polymerase III PolC-type (Bacillus subtilis (strain 168)) (UniProt P13267); experiment: qHTS Validation Assay for the Inhibitors of DNA Replication in Gram-Positive Bacteria (AID 485295);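 also: PicoGreen fluorescence of double-stranded DNA made on primed circular M13 template; series mostly up to about 57 µM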
Sequence of DNA polymerase III PolC-type (Bacillus subtilis (strain 168)) (P13267 whole entry, looked up): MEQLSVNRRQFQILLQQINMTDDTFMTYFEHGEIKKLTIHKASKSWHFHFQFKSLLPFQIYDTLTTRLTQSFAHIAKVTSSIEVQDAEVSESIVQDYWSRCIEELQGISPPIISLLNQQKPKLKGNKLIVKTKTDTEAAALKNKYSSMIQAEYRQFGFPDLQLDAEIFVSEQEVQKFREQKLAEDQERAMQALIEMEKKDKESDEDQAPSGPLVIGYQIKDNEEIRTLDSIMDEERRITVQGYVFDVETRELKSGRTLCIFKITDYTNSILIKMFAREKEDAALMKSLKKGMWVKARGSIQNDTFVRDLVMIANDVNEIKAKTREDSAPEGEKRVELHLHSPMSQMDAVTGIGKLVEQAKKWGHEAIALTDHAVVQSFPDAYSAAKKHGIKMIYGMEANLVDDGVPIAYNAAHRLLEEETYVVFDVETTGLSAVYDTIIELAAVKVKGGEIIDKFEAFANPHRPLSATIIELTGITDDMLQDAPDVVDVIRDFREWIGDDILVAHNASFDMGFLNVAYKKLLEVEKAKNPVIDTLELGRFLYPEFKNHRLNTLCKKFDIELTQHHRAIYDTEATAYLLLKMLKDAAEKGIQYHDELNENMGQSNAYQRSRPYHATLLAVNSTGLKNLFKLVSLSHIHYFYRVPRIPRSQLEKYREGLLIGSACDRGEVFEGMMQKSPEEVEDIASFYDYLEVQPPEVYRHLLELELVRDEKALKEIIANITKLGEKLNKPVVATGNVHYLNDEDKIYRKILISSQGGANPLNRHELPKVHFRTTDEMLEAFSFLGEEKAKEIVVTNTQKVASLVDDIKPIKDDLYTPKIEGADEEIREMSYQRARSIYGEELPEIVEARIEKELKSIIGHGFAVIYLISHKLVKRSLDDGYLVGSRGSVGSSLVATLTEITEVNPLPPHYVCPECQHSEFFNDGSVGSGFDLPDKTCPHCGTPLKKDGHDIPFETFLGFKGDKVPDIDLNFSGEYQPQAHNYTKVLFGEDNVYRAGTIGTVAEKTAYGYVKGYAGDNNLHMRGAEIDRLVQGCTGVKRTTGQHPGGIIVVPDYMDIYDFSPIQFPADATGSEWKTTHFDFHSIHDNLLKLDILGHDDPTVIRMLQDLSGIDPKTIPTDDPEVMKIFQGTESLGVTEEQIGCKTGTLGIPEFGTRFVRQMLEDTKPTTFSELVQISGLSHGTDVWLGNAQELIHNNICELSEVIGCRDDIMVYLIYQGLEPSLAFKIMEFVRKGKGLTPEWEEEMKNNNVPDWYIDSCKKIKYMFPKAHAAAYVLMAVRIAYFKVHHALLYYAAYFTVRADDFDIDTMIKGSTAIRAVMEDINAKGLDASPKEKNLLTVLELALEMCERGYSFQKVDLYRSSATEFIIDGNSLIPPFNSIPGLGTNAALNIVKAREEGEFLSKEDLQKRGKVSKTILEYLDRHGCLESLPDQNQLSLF
Summary of the method: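 Reconstituted B. subtilis Pol III holoenzyme (PolC, beta clamp, SSB, primase) preincubated with compound, then M13Gori single-stranded circular template with dNTPs/NTPs added; room temperature reaction. Stopped with EDTA/PicoGreen; dsDNA fluorescence read, EDTA as full-inhibition control.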

[4] = target: Tumor susceptibility gene 101 protein (Homo sapiens) (UniProt Q99816); experiment: qHTS Validation Assay for Iinhibitors of HIV-1 Budding by Blocking the Interaction of PTAP/TSG101 (AID 485342; calls by dose curve)
Sequence of Tumor susceptibility gene 101 protein (Homo sapiens) (Q99816 whole entry, looked up, the tested form may be a part): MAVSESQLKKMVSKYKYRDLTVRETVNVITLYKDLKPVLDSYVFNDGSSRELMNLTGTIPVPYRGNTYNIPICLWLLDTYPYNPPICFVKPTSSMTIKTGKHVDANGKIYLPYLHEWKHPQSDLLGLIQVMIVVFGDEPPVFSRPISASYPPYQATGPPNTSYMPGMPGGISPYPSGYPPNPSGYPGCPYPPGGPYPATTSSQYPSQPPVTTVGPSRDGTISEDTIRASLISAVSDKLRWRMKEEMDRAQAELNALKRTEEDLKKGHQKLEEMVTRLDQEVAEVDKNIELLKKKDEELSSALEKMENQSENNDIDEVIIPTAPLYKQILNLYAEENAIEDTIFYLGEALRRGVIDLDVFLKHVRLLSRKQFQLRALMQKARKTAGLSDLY
Summary of the method: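 Tsg101 binding domain (10 uM) with FITC-labeled PTAP peptide (50 nM) in HEPES pH 7.5 buffer, 20 min at r.t. with compounds. Binding measured by fluorescence polarization.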

[5] = target: Beta-2 adrenergic receptor (Homo sapiens) (UniProt P07550); experiment: qHTS validation assay of beta-arrestin-biased ligands of beta2-adrenergic receptor (AID 485366)
Summary of the method: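 Screening used a titration range of up to 46 microM in a beta-arrestin recruitment Tango luciferase assay. Cells in 1% FBS medium were treated 18 hr at 37 degrees C, and luminescence was normalized to %Activity.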

[6] = target: ATP-dependent 6-phosphofructokinase (Trypanosoma brucei brucei) (UniProt O15648); experiment: qHTS Validation Assay to Find Inhibitors of T. brucei phosphofructokinase (AID 485368); conditions: outcome: dose series up to 57.5 µM
Summary of the method: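 PFK-generated ADP was measured after 45 min at room temperature using ADP-Glo. The reaction contained 0.5 mM F6P and 0.1 mM ATP.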

[7] = target: Thioredoxin reductase 1, cytoplasmic (Rattus norvegicus) (UniProt O89049); experiment: qHTS Assay for Substrates of Mammalian Selenoprotein Thioredoxin Reductase 1 (TrxR1) (AID 488772);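 also: series mostly up to about 57 µM; a drop in NADPH fluorescence below the no-compound background marks a TrxR1 substrate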
Sequence of Thioredoxin reductase 1, cytoplasmic (Rattus norvegicus) (O89049 whole entry, looked up): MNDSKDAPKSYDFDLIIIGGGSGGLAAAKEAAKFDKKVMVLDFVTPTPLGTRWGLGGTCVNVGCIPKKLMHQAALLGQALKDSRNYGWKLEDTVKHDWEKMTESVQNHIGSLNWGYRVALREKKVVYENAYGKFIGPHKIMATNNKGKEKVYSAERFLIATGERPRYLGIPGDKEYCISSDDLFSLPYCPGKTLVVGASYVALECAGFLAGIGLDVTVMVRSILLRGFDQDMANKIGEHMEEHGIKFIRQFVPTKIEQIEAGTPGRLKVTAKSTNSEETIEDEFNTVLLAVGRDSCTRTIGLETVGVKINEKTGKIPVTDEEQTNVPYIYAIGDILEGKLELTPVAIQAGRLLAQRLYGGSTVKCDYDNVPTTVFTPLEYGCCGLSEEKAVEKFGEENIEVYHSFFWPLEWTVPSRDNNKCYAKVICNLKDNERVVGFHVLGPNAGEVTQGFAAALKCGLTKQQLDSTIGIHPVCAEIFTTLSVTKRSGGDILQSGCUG
Summary of the method: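 In this dual-purpose format, potential substrates are identified from the first fluorescence read after selenite addition, not from the 8-minute delta. Rat enzyme is preincubated with NADPH and then with compound at ~22 deg C.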

[8] = target: Thioredoxin reductase 1, cytoplasmic (Rattus norvegicus) (UniProt O89049); experiment: qHTS Assay for Inhibitors of Mammalian Selenoprotein Thioredoxin Reductase 1 (TrxR1) (AID 488773);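 also: drop in NADPH fluorescence over an 8 min run after selenite addition; series mostly up to about 57 µM; nearly all actives have a fitted effect of over 40% in size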
Summary of the method: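 Inhibition is scored from the loss of NADPH fluorescence between first and last reads of an 8-min kinetic run. Selenite (400 uM) was the substrate, added after 15 min compound preincubation at room temperature.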

[9] = target: Flap endonuclease 1 (Homo sapiens) (UniProt P39748); experiment: qHTS Validation Assay for the Inhibitors of Human Flap endonuclease 1 (FEN1) (AID 488816)
Summary of the method: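 qHTS format: compounds and 10 nM FEN1 incubated 15 min at room temperature before adding 50 nM substrate. Cleavage followed by reads at 0 and 15 min; normalized data fitted to a four-parameter Hill curve.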

[10] = target: M-phase phosphoprotein 8 (Homo sapiens) (UniProt Q99549); experiment: qHTS Validation Assay for Inhibitors for MPP8 Chromodomain Interactions with Methylated Histone Tails (AID 488949); also: top concentration of the series differs between compounds; nearly all actives have a fitted effect of over 55% in size
Sequence of M-phase phosphoprotein 8 (Homo sapiens) (Q99549 whole entry, looked up): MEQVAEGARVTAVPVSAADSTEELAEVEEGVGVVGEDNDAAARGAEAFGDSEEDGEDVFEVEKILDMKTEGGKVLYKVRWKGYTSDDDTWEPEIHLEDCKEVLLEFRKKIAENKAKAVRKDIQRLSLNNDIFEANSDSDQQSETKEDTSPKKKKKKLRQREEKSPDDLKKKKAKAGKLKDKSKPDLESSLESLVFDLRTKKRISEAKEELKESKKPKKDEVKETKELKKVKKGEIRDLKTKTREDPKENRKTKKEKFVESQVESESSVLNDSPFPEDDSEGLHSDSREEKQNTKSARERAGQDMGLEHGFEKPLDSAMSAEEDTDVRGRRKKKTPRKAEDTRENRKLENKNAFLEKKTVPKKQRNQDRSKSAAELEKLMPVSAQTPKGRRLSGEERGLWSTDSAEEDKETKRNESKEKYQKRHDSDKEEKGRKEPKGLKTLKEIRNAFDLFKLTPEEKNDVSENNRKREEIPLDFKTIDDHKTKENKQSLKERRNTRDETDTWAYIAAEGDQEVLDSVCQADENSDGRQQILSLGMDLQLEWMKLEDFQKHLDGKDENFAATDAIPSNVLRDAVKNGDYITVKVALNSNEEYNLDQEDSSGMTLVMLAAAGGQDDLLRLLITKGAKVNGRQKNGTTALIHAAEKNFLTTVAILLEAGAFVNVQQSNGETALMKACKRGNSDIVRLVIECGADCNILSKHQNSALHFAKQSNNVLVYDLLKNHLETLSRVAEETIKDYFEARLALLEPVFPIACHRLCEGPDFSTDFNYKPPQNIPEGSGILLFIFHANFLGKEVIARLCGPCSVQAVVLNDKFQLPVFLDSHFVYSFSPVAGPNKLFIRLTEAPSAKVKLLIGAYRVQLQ
Summary of the method: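 MPP8 (50 nM) was pre-bound to 50 nM biotinylated H3(1-18)K9me3 peptide in PBS pH 7.4 with 0.01% Tween-20. Compounds were then added for 30 min at room temperature, and complex disruption was read by AlphaScreen with streptavidin donor and nickel-chelate acceptor beads.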

[11] = target: Chromobox protein homolog 1 (Homo sapiens) (UniProt P83916); experiment: qHTS Validation Assay for Inhibitors of HP1-beta Chromodomain Interactions with Methylated Histone Tails (AID 488953);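 also: loss of AlphaScreen luminescence from HP1-beta binding biotinylated H3K9me3 peptide; series mostly up to about 110 µM; nearly all actives have a fitted effect of over 50% in size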
Sequence of Chromobox protein homolog 1 (Homo sapiens) (P83916 whole entry, looked up): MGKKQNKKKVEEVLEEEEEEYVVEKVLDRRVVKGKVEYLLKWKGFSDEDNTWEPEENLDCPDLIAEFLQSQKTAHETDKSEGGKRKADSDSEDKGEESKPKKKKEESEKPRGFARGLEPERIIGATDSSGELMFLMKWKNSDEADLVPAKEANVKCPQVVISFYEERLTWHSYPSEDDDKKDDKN
Summary of the method: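 AlphaScreen proximity signal from streptavidin donor and nickel chelate acceptor beads (final 10 ug/mL) after 30 min dark incubation. Compounds had 30 min at room temperature with preformed complex of 50 nM HP1-beta and 50 nM b-H3(1-18)K9me3 in PBS pH 7.4 with 0.01% Tween-20.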

[12] = target: Methanococcus maripaludis chaperonin (MmCpn) (UniProt Q6LX38); experiment: High-Throughput Screening for Modulators of Cytosolic Chaperonin Activity: MmCpn Primary Screen (AID 488978);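 also: 50 nM MmCpn enzyme hydrolysing 30 µM ATP at 37 °C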
Summary of the method: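 MmCpn at 50 nM final was preincubated 5 min at RT with compound. ATP was then added at 30 uM final for 10 min at 37 C. ADP formed was detected by Transcreener HTRF (665/590 nm).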

[13] = target: Thyrotropin receptor (Homo sapiens) (UniProt P16473); experiment: qHTS Assay for Antagonists of the Thyroid Stimulating Hormone Receptor (AID 488980); also: series mostly up to about 58 µM
Summary of the method: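 TSHR-transfected HEK293 cells (2000/well) in HEPES-buffered HBSS with 70 uM RO 20-1724 were stimulated with 4 nM TSH (EC80, final) in the presence of compound. cAMP was measured by HTRF competition after lysis and 30 min at RT.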

[14] = target: D(1A) dopamine receptor (Homo sapiens) (UniProt P21728); experiment: HTS Assay for Allosteric Agonists of the Human D1 Dopamine Receptor: Primary Screen for Agonists (AID 488981); also: potency is read from the fitted curve at half-maximal effect
Sequence of D(1A) dopamine receptor (Homo sapiens) (P21728 whole entry, looked up): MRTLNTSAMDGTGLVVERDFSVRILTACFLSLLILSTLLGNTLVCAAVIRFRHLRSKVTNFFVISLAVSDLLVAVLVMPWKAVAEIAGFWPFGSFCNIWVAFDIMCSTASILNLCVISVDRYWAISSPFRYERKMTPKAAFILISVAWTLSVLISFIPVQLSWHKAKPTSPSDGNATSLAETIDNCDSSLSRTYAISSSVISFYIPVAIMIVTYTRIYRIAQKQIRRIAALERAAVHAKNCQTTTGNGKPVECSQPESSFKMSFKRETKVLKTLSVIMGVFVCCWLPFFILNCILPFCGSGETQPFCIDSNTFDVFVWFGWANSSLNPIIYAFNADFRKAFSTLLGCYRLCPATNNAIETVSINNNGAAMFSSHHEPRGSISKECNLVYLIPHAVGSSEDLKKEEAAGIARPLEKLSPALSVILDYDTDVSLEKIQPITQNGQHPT
Summary of the method: (§1)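 Calcium flux in an inducible, force-coupled HEK293 Trex D1 line (overnight at 30 C): agonist mode is the 180 s kinetic read after compound; potentiator mode is the following 180 s read after dopamine at EC20.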

[15] = target: D(1A) dopamine receptor (Homo sapiens) (UniProt P21728); experiment: HTS Assay for Allosteric Agonists of the Human D1 Dopamine Receptor: Primary Screen for Potentiators (AID 488982)
Summary of the method: as §1

[16] = target: D(1A) dopamine receptor (Homo sapiens) (UniProt P21728); experiment: HTS Assay for Allosteric Agonists of the Human D1 Dopamine Receptor: Primary Screen for Antagonists (AID 488983);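 also: calcium flux response to an EC80 dopamine challenge measured with no-wash dye; nearly all actives have a fitted effect of over 65% in size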; also: potency is read from the fitted curve at half-maximal effect
Summary of the method: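 Calcium-flux read-out in inducible HEK293 T-REx cells expressing D1, dye-loaded 30–90 min at room temperature. Kinetic reads: 180 s after compound (agonist phase), then 180 s after an EC80 dopamine challenge.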

[17] = Validation screen for small molecules that induce genotoxicity in human embryonic kidney (HEK293T) cells expressing luciferase-tagged ELG1 (AID 493106)
Summary of the method: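 ELG1-luciferase reporter readout (ONE-Glo, 30 min, room temperature) after 16 hr compound treatment at 37 °C of HEK293T cells at 2,000 per well. Rising luminescence flags genotoxic stress.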

[18] = Cytometry Cell-Based qHTS for Inhibitors of the mTORC1 Signaling Pathway in MEF cells (AID 2668);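 also: Tsc2-/- p53-/- mouse embryonic fibroblasts stably re-expressing wild-type Tsc2; percent cells positive for phospho-rpS6 Ser235/236 relative to propidium iodide stain; series mostly up to about 38 µM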
Summary of the method: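 MEFs (Tsc2-/-, p53-/- stably expressing WT Tsc2) treated 24 h at 37 degree Celsius, fixed, stained with Alexa-488 anti-phospho-rpS6 Ser235/236 and propidium iodide; Acumen laser scanning. Reported as % positive cells, phospho-S6 normalized to PI.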

[19] = Validation screen for small molecules that induce DNA re-replication in MCF 10A normal breast cells (AID 463097); also: nearly all actives have a fitted effect of over 60% in size
Summary of the method: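 MCF 10A cells exposed to compound 48 hr at 37 C, 5% CO2, then Hoechst-stained 40 min. Laser-scanning imaging of nuclear DNA content (405 nm ex, 500-530 nm em); re-replication scored as rise in nuclei with elevated fluorescence intensity.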

[20] = target: Transient receptor potential cation channel subfamily V member 1 (Homo sapiens) (UniProt Q8NER1); experiment: HTS Assay for Compounds that Act as Enhancers of the Vanilloid Receptor 1 (AID 488979)
Summary of the method: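 Calcium influx kinetics via Fluo-8 (480/520 nm) in TRPV1-expressing cells, 2000/well cultured overnight at 35.5C. Compound-alone read 3 min (agonist phase), followed by EC20 capsaicin challenge for 2 min (enhancer phase).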

Measured: Potency

CCCOc1ccc2nc(NC(=O)OC)sc2c1
inactive: [1]

CN[C@H]1CC[C@@H](c2ccc(Cl)c(Cl)c2)c2ccccc21
active: [14] 11.2 µM | [16] 10 µM
not listed: [18] | [19] | [20]
inactive: all other assays above

C=CCNC1=C2C[C@@H](C)C[C@H](OC)[C@H](O)[C@@H](C)/C=C(\C)[C@H](OC(N)=O)[C@@H](OC)/C=C\C=C(/C)C(=O)NC(=CC1=O)C2=O
inactive: [1]

NCCCC(=O)O
not listed: [1] | [15]
inactive: all other assays above

COC1C(OC(=O)/C=C/C=C/C=C/C=C/C(=O)O)CCC2(CO2)C1C1(C)OC1CC=C(C)C (stereo not drawn)
inactive: [1]
